biological target: OSBPL11; assay: pooled miR-30 sensor sort-seq; sequence = guide strand; conditions: shRNA
Further: reference of the scale not given here.

Sequence | sensor-assay potency score (higher = more potent)
TTACACACATCTTCCTCTCTGT | 0.858
TATACTTCATTAAATAGCCATA | -1.62
TTAAGTCTCTTTGTTGTCCTTC | 0.3
TAAATTAGTTCTTTTGCTCAGT | -0.186
TACATTCTGCATAAAATCCTGA | 0.486
TATCTGAAGTCTGCTAACCCAG | -1.27
TTGACTTGGTCTCCTCTGCGAT | -0.7
TTTACTTCAGCTGTAACCCGAT | 0.406

biological target: OSBPL2; assay: as above; conditions: shRNA

Sequence | sensor-assay potency score (higher = more potent)
TCTAAGTCAATCATTCCCGTGA | 0.725
TTTAAAATCTCCACTGTCCCAT | -0.254
TAGAATTACATCCTTGATCAGG | -0.471
TAAATCTGAATCCTAAATCTTC | -0.577
TTTTTGTCTTGAATGTGTCCTT | 0.356
TTCAGGATGGTCCACACGCTGA | -1.77
TTTTGTCTTGAATGTGTCCTTC | 0.333
TTCTCTCTGCTTCTCCTCCAGC | -1
TTGAAGGCGATTGGCATCGTGA | -0.348
TTAATTAGAATTACATCCTTGA | 1.08
TTGAATGTGTCCTTCCACCTTG | -0.0307
TTTGTTTTTGTCTTGAATGTGT | 0.222

biological target: OSBPL3; assay: as above; conditions: shRNA

Sequence | sensor-assay potency score (higher = more potent)
TTCTTCTCCGGGACTTCGCTTC | 0.0582
TGAAGCTATAGTATTGCTCGTA | -0.222
TTCTTGATGACAATCTCTCCAT | -0.313
TTGGAGATAACAGAACTTCCTG | 0.0622
TATAGTATTGCTCGTAGCCTTT | -1.22
TTCATCTCTGGAGTTTTCGGAT | -0.271
TTCTTTACAGACATCACTGAGA | 0.168
TCTACTTTCATTAGAAAGCTGA | -0.307
TACATTCATATAAACAATCAGG | -0.979
TAGAAGAATCTCTTATGCCAGC | -0.865
TAAATCGAGTGTCAGTAGGTGG | -1.06
TTGCTCTCCATACACAGGCAGA | -1.4

biological target: OSR1; assay: as above; conditions: shRNA

Sequence | sensor-assay potency score (higher = more potent)
TAGGACTTGGTGAAGTGGCGGC | 0.00529
TTGGAGTGAATATATCTGTGGT | 0.0172
TATATCTGTGGTCTCGCAGGTG | 0.107
TTCTTTTCTGGAGACAGCTTGG | -0.688
AATATATCTGTGGTCTCGCAGG | -1.37
TTGAGCGCTGGAACGCTGCCTC | -0.183
TTTCCCACACTCTTGACACTTG | -0.209
TAGGTTGTAGGACTTGGTGAAG | -1.09

Source: the OligoGym collection
